# From PubChem BioAssay AID1508601 (ICCB-Longwood Screening Facility, Harvard Medical School, 2020)
# Among all 5,700 compounds or so, about 85 (1%) were called active. Cut-off read from the data, not from the text of the source: active = p53-positive nuclei above about 36% (passing the limit was not always enough); inactive = the rest. For the sample, actives were picked, then their nearest neighbours and some compounds at random.
# Experiments:
# [1] = p53 stabilisation in HPV-positive human cells, imaging, p53-positive nuclei imaging, 24 h, 48 h (AID 1508601); conditions: 24/48 h
# [2] = target: Cellular tumor antigen p53 (Homo sapiens) (UniProt P04637); assay: as above; conditions: 24/48 h, stronger effect = higher value
# [3] = measured here: cell number at 24 h, concentration not given here
# [4] = measured here: cell number at 48 h, concentration not given here
# [5] = measured here: p53 positive nuclei at 24 h, concentration not given here
# [6] = measured here: cell number at 24 h, Library stock concentration: 10 mM
# [7] = measured here: cell number at 48 h, Library stock concentration: 10 mM
# [8] = Library stock concentration: 10 mM
# [9] = measured here: p53 positive nuclei at 24 h, Library stock concentration: 10 mM
# [10] = measured here: cell number at 24 h, Library stock concentration: 80 uM
# [11] = measured here: cell number at 24 h, Library stock concentration: 400 uM
# [12] = measured here: cell number at 24 h, Library stock concentration: 2 mM
# [13] = measured here: cell number at 48 h, Library stock concentration: 80 uM
# [14] = measured here: cell number at 48 h, Library stock concentration: 400 uM
# [15] = measured here: cell number at 48 h, Library stock concentration: 2 mM
# [16] = Library stock concentration: 80 uM
# [17] = Library stock concentration: 400 uM
# [18] = Library stock concentration: 2 mM
# [19] = measured here: p53 positive nuclei at 24 h, Library stock concentration: 80 uM
# [20] = measured here: p53 positive nuclei at 24 h, Library stock concentration: 400 uM
# [21] = measured here: p53 positive nuclei at 24 h, Library stock concentration: 2 mM
# Chain of Cellular tumor antigen p53 (Homo sapiens) (P04637 whole entry, looked up): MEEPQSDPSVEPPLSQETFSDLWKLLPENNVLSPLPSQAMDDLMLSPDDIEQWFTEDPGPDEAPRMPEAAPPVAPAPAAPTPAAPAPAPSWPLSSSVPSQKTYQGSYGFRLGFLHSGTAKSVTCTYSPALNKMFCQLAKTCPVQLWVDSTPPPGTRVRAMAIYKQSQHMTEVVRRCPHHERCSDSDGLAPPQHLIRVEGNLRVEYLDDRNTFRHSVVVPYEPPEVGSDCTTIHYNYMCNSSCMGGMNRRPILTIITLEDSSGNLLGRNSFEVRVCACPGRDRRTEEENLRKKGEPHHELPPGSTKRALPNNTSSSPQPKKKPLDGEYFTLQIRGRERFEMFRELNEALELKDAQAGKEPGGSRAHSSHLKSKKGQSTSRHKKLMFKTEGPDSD
structure (smiles),measurement,setting,value
CC[C@@]1(O)C[C@H](O)c2c(cc3c(c2O)C(=O)c2c(O)ccc(O)c2C3=O)[C@H]1C(=O)OC,"nuclei count, normalised",[1]; [3],83.7%
same,"nuclei count, normalised",[1]; [4],84%
same,"p53-positive nuclei, normalised",[2]; concentration not given here,23.5% (inactive)
same,"p53-positive nuclei, normalised",[2]; [5],4.09%
CC[C@@]1(O)C[C@H](O[C@H]2C[C@H](N(C)C)[C@H](O)[C@H](C)O2)c2c(cc3c(c2O)C(=O)c2c(O)ccc(O)c2C3=O)[C@H]1C(=O)OC,"nuclei count, normalised",[1]; [3],29.9%
same,"nuclei count, normalised",[1]; [4],15.5%
same,"p53-positive nuclei, normalised",[2]; concentration not given here,92.8% (active)
same,"p53-positive nuclei, normalised",[2]; [5],88.5%
CC[C@@]1(O)C[C@H](O[C@H]2C[C@H](N(C)C)[C@H](O)[C@H](C)O2)c2c(cc3c(c2O)C(=O)c2c(O)cccc2C3=O)[C@H]1C(=O)OC,"nuclei count, normalised",[1]; [3],50.2%
same,"nuclei count, normalised",[1]; [4],38.4%
same,"p53-positive nuclei, normalised",[2]; concentration not given here,27.4% (inactive)
same,"p53-positive nuclei, normalised",[2]; [5],16.3%
CCCCC/C=C\C/C=C\C/C=C\C/C=C\CCCC(=O)Nc1cccc([N+](=O)[O-])c1,"nuclei count, normalised",[1]; [3],108%
same,"nuclei count, normalised",[1]; [4],112%
same,"p53-positive nuclei, normalised",[2]; concentration not given here,-0.154% (inactive)
same,"p53-positive nuclei, normalised",[2]; [5],-0.0854%
CN1CCC(N(C)CCC2CCOCC2)CC1,"nuclei count, normalised",[1]; [3],102%
same,"nuclei count, normalised",[1]; [4],105%
same,"p53-positive nuclei, normalised",[2]; concentration not given here,-0.0157% (inactive)
same,"p53-positive nuclei, normalised",[2]; [5],-0.151%
CN1C(=O)[C@@]23C[C@]4([C@]56C[C@@]78SS[C@@](CO)(C(=O)N7[C@@H]5Nc5ccccc56)N(C)C8=O)c5ccccc5N[C@H]4N2C(=O)[C@]1(CO)SS3,"nuclei count, normalised","[1]; measured here: cell number at 24 h, Library stock concentration: 500 nM",119%
same,"nuclei count, normalised","[1]; measured here: cell number at 24 h, Library stock concentration: 1.5 uM",109%
same,"nuclei count, normalised","[1]; measured here: cell number at 24 h, Library stock concentration: 4.6 uM",104%
same,"nuclei count, normalised","[1]; measured here: cell number at 24 h, Library stock concentration: 13.7 uM",98.9%
same,"nuclei count, normalised","[1]; measured here: cell number at 24 h, Library stock concentration: 41 uM",67.2%
same,"nuclei count, normalised","[1]; measured here: cell number at 24 h, Library stock concentration: 123 uM",42.7%
same,"nuclei count, normalised","[1]; measured here: cell number at 24 h, Library stock concentration: 370 uM",46.4%
same,"nuclei count, normalised","[1]; measured here: cell number at 24 h, Library stock concentration: 1.111 mM",36.8%
same,"nuclei count, normalised","[1]; measured here: cell number at 24 h, Library stock concentration: 3.333 mM",34.9%
same,"nuclei count, normalised",[1]; [6],41.7%
same,"nuclei count, normalised","[1]; measured here: cell number at 48 h, Library stock concentration: 500 nM",117%
same,"nuclei count, normalised","[1]; measured here: cell number at 48 h, Library stock concentration: 1.5 uM",107%
same,"nuclei count, normalised","[1]; measured here: cell number at 48 h, Library stock concentration: 4.6 uM",101%
same,"nuclei count, normalised","[1]; measured here: cell number at 48 h, Library stock concentration: 13.7 uM",85.5%
same,"nuclei count, normalised","[1]; measured here: cell number at 48 h, Library stock concentration: 41 uM",44.9%
same,"nuclei count, normalised","[1]; measured here: cell number at 48 h, Library stock concentration: 123 uM",30.9%
same,"nuclei count, normalised","[1]; measured here: cell number at 48 h, Library stock concentration: 370 uM",32.7%
same,"nuclei count, normalised","[1]; measured here: cell number at 48 h, Library stock concentration: 1.111 mM",24.5%
same,"nuclei count, normalised","[1]; measured here: cell number at 48 h, Library stock concentration: 3.333 mM",23.4%
same,"nuclei count, normalised",[1]; [7],27.3%
same,"p53-positive nuclei, normalised",[2]; Library stock concentration: 500 nM,0.0843% (inactive)
same,"p53-positive nuclei, normalised",[2]; Library stock concentration: 1.5 uM,0.192% (inactive)
same,"p53-positive nuclei, normalised",[2]; Library stock concentration: 4.6 uM,0.185% (inactive)
same,"p53-positive nuclei, normalised",[2]; Library stock concentration: 13.7 uM,1.67% (inactive)
same,"p53-positive nuclei, normalised",[2]; Library stock concentration: 41 uM,83.6% (active)
same,"p53-positive nuclei, normalised",[2]; Library stock concentration: 123 uM,95.7% (active)
same,"p53-positive nuclei, normalised",[2]; Library stock concentration: 370 uM,94.5% (active)
same,"p53-positive nuclei, normalised",[2]; Library stock concentration: 1.111 mM,72.8% (active)
same,"p53-positive nuclei, normalised",[2]; Library stock concentration: 3.333 mM,12.8% (inactive)
same,"p53-positive nuclei, normalised",[2]; [8],7.98% (inactive)
same,"p53-positive nuclei, normalised","[2]; measured here: p53 positive nuclei at 24 h, Library stock concentration: 500 nM",-0.114%
same,"p53-positive nuclei, normalised","[2]; measured here: p53 positive nuclei at 24 h, Library stock concentration: 1.5 uM",-0.173%
same,"p53-positive nuclei, normalised","[2]; measured here: p53 positive nuclei at 24 h, Library stock concentration: 4.6 uM",0.0127%
same,"p53-positive nuclei, normalised","[2]; measured here: p53 positive nuclei at 24 h, Library stock concentration: 13.7 uM",13.4%
same,"p53-positive nuclei, normalised","[2]; measured here: p53 positive nuclei at 24 h, Library stock concentration: 41 uM",101%
same,"p53-positive nuclei, normalised","[2]; measured here: p53 positive nuclei at 24 h, Library stock concentration: 123 uM",116%
same,"p53-positive nuclei, normalised","[2]; measured here: p53 positive nuclei at 24 h, Library stock concentration: 370 uM",117%
same,"p53-positive nuclei, normalised","[2]; measured here: p53 positive nuclei at 24 h, Library stock concentration: 1.111 mM",105%
same,"p53-positive nuclei, normalised","[2]; measured here: p53 positive nuclei at 24 h, Library stock concentration: 3.333 mM",30.1%
same,"p53-positive nuclei, normalised",[2]; [9],12.6%
NCCc1ccccc1Br,"nuclei count, normalised",[1]; [10],86.4%
same,"nuclei count, normalised",[1]; [11],90.6%
same,"nuclei count, normalised",[1]; [12],89.9%
same,"nuclei count, normalised",[1]; [6],98.5%
same,"nuclei count, normalised",[1]; [13],92.2%
same,"nuclei count, normalised",[1]; [14],90.8%
same,"nuclei count, normalised",[1]; [15],95%
same,"nuclei count, normalised",[1]; [7],98.1%
same,"p53-positive nuclei, normalised",[2]; [16],0.0704% (inactive)
same,"p53-positive nuclei, normalised",[2]; [17],0.0834% (inactive)
same,"p53-positive nuclei, normalised",[2]; [18],0.0298% (inactive)
same,"p53-positive nuclei, normalised",[2]; [8],0.0211% (inactive)
same,"p53-positive nuclei, normalised",[2]; [19],0.101%
same,"p53-positive nuclei, normalised",[2]; [20],0.248%
same,"p53-positive nuclei, normalised",[2]; [21],-0.0657%
same,"p53-positive nuclei, normalised",[2]; [9],-0.0492%
CN1CCC(C(=O)c2cccc(NC(=O)c3c(F)cc(F)cc3F)n2)CC1,"nuclei count, normalised",[1]; [10],126%
same,"nuclei count, normalised",[1]; [11],115%
same,"nuclei count, normalised",[1]; [12],121%
same,"nuclei count, normalised",[1]; [6],116%
same,"nuclei count, normalised",[1]; [13],118%
same,"nuclei count, normalised",[1]; [14],108%
same,"nuclei count, normalised",[1]; [15],108%
same,"nuclei count, normalised",[1]; [7],105%
same,"p53-positive nuclei, normalised",[2]; [16],-0.0182% (inactive)
same,"p53-positive nuclei, normalised",[2]; [17],-0.00116% (inactive)
same,"p53-positive nuclei, normalised",[2]; [18],-0.0434% (inactive)
same,"p53-positive nuclei, normalised",[2]; [8],-0.0859% (inactive)
same,"p53-positive nuclei, normalised",[2]; [19],-0.0846%
same,"p53-positive nuclei, normalised",[2]; [20],0.109%
same,"p53-positive nuclei, normalised",[2]; [21],0.0583%
same,"p53-positive nuclei, normalised",[2]; [9],-0.136%
